The values below are quoted from earlier work in PubChem BioAssay AID977610.

A short description of the data set: PubChem AID 977610. The following applies: PDB protein-ligand complexes, literature Ki.

Hit rate of the full screen: of about 3,600 compounds, about 3,600 (100%) were called active. The limit is not given here; nearly all actives have Ki up to about 18000 µM. The set was probably picked from earlier hits. The list shows a part of the results. Bridge positions count the residues as written; N and C are the ends. Square brackets hold non-standard residues; d marks the D form. Peptide text beside a SMILES is read from it. Orn(CH(NH2)2) = NC(N)NCCC[C@H](N)C(=O)O

Take `C[C@@H](N)C(=O)N[C@H](C)C(=O)O` (H-[dA]-[dA]-OH): the Ki (protein: vancomycin resistance D,D-dipeptidase/D,D-pentapeptidase VanXYc D59S mutant, PDB entry 4oak) was 59.7 µM (active). In the case of `O=c1[nH]c(=O)n([C@@H]2O[C@H](CO[P+](O)(O)O[P+](O)(O)O)[C@@H](O)[C@H]2O)cc1-c1ccc(CO)s1`, the Ki (protein: Histo-blood group ABO system transferase, PDB entry 3v0p) is 0.53 µM (active).

For `O=c1[nH]c(=O)n([C@@H]2O[C@H](CO[P+](O)(O)O[P+](O)(O)O[C@H]3O[C@H](CO)[C@H](O)[C@H](O)[C@H]3O)[C@@H](O)[C@H]2O)cc1-c1ccccc1`, the Ki (protein: Histo-blood group ABO system transferase, PDB entry 3v0l) is 3 µM (active). On to `N[C@](CF)(Cc1c[nH]c2ccccc12)C(=O)O`, for which the Ki (protein: Pyridoxal-dependent decarboxylase domain protein RUMGNA-01526, PDB entry 4obv) was 178000 µM (active). As to `CN(C)CCOc1cccc(-c2ccc(Cl)cc2)c1CN1CCN(c2ccc(C(=O)NS(=O)(=O)c3ccc(NCC4CCOCC4)c([N+](=O)[O-])c3)c(Oc3ccc4[nH]ccc4c3)c2)CC1`, the inhibition constant Ki was 0.0001 µM (active) (protein: Apoptosis regulator Bcl-2, PDB entry 4lxe) and 1e-05 µM (active) (protein: Apoptosis regulator Bcl-2, PDB entry 4man). `CN1C(=O)[C@@](CCC2CCCCC2)(C[C@H]2CCC[C@@H](Nc3ccc4ccccc4n3)C2)N=C1N`: for the setting “protein: Beta-secretase 1 BACE 1, PDB entry 4r95”, the Ki is 0.014 µM (active). As to `Cc1cc(Oc2cccc(O)c2)cc(-c2ccccc2)n1`, the Ki (protein: Macrophage migration inhibitory factor-like protein MIF, PDB entry 4p7m) was 0.039 µM (active). Regarding `COc1ccc(-c2cc(Oc3cc(C)cc(OC)c3)cc(C)n2)cc1`, the Ki (protein: Macrophage migration inhibitory factor-like protein MIF, PDB entry 4p7s) is 0.038 µM (active). For `COc1cc(O)c2c(c1)/C=C/C[C@H](O)[C@H](O)C(O)CCC[C@H](C)OC2=O` (stereo partly drawn), the Ki (protein: Tak1-Tab1 fusion protein, PDB entry 4gs6) was 0.071 µM (active).

Consider `Cc1ncc(CO[P+](O)(O)O)c(CNc2co[nH]c2=O)c1O`, for which the Ki (protein: methionine gamma-lyase MGL, PDB entry 4oma) is 68 µM (active). Consider `CCCN1CCC(c2nc3c(C(N)=O)cccc3[nH]2)CC1`, for which the Ki (protein: Poly [ADP-ribose] polymerase 1, PARP-1, PDB entry 2rcw) is 0.008 µM (active). For the molecule `O=C(O)Cc1nn(Cc2nc3cc(C(F)(F)F)ccc3s2)c(=O)c2ccccc12`, the Ki (protein: Lactoylglutathione lyase, PDB entry 4kyh) is 1.2 µM (active).

Take `O=C(NS(=O)(=O)c1ccc(NC2CCOCC2)c([N+](=O)[O-])c1)c1ccc(N2CCN(CC3=C(c4ccc(Cl)cc4)CCOC3)CC2)cc1`: for the setting “protein: Apoptosis regulator Bcl-2, PDB entry 4lxd”, the Ki was 0.059 µM (active). On to `CC1(C)CCC(c2ccc(Cl)cc2)=C(CN2CCN(c3ccc(C(=O)NS(=O)(=O)c4ccc(N[C@H](CCN5CCOCC5)CSc5ccccc5)c(S(=O)(=O)C(F)(F)F)c4)cc3)CC2)C1`, for which the Ki (protein: Apoptosis regulator Bcl-2, PDB entry 4lvt) is 4.4e-05 µM (active). In the case of `CC(C)C[C@H](NC(=O)[C@@H]1CSS[C@@H]2CSSC[C@H](NC(=O)CNC(=O)[C@H](CCCN=C(N)N)NC(=O)CNC(=O)[C@H](CC(C)C)NC(=O)[C@@H](NC(=O)CN)C2)C(=O)N[C@@H](CCC(=O)O)C(=O)N[C@@H](CC(N)=O)C(=O)N[C@@H](Cc2cnc[nH]2)C(=O)N[C@@H](CCCN=C(N)N)C(=O)N1)C(N)=O`, the Ki (protein: Urokinase-type plasminogen activator, PDB entry 4os2) is 0.2 µM (active).

Turning to `CC(C)C[C@H](NC(=O)[C@@H]1CSSC[C@H]2C[C@H](NC(=O)CN)C(=O)N[C@@H](CC(C)C)C(=O)NCC(=O)N[C@@H](CCCN=C(N)N)C(=O)NCC(=O)N[C@@H](CSS2)C(=O)N[C@@H](CCC(=O)O)C(=O)N[C@@H](CC(N)=O)C(=O)N[C@@H](Cc2cnc[nH]2)C(=O)N[C@@H](CCCN=C(N)N)C(=O)N1)C(N)=O`, the Ki (protein: Urokinase-type plasminogen activator, PDB entry 4os6) was 0.36 µM (active). Consider `CSCC[C@@H]1NC(=O)[C@H](CCCNC(N)N)NC(=O)[C@H](Cc2cnc[nH]2)NC(=O)[C@H](CC(N)=O)NC(=O)[C@H](CCC(=O)O)NC(=O)[C@H](CC(C)C)NC(=O)CNC(=O)[C@H](CCCNC(N)N)NC(=O)[C@H](Cc2c[nH]c3ccccc23)NC(=O)[C@H](CO)NC(=O)[C@@H](N)CSSC[C@@H](C(=O)O)NC1=O` (H-CSW[Orn(CH(NH2)2)]GLENH[Orn(CH(NH2)2)]MC-OH; disulfide 1-12), for which, under “protein: Plasminogen activator, urokinase, PDB entry 2nwn”, the Ki is 0.5 µM (active).

With `NC(=O)C[C@@H]1NC(=O)[C@@H](N)CSSC[C@@H](C(=O)NCC(=O)O)NC(=O)[C@H](CCCN=C(N)N)NC(=O)CNC1=O` (H-CNGRCG-OH; disulfide 1-5), the Ki (protein: Aminopeptidase N pAPN, PDB entry 4ou3) was 38.7 µM (active). `CC(C)C[C@H](NC(=O)[C@@H]1CSSC[C@H](N)C(=O)N[C@H]2CSSC[C@H](NC(=O)CNC(=O)[C@H](CCCNC(N)N)NC(=O)CNC(=O)[C@H](CC(C)C)NC2=O)C(=O)N[C@@H](CCC(=O)O)C(=O)N[C@@H](CC(N)=O)C(=O)N[C@@H](Cc2cnc[nH]2)C(=O)N[C@@H](CCCNC(N)N)C(=O)N1)C(N)=O` (H-CCLG[Orn(CH(NH2)2)]GCENH[Orn(CH(NH2)2)]CL-NH2; disulfide 1-12, 2-7): the Ki (protein: Urokinase-type plasminogen activator (C122A, N145Q mutation), PDB entry 4gly) is 7.7 µM (active). As to `O=c1cc(-c2ccc(Br)cc2)oc2ccccc12`, the Ki (protein: Tankyrase-2, PDB entry 4kzu) was 0.313 µM (active). On to `C=CC[C@H](C(=O)N1CCCC[C@H]1C(=O)O[C@H](CCc1ccc(OC)c(OC)c1)c1cccc(OCC(=O)O)c1)c1cc(OC)c(OC)c(OC)c1`, for which, under “protein: Peptidyl-prolyl cis-trans isomerase FKBP5 FKBP51FK1, PDB entry 4tw6”, the inhibition constant (Ki) was 61 µM (active). With `COc1ccc(CC[C@@H](OC(=O)[C@@H]2CCCCN2C(=O)[C@H](c2cc(OC)c(OC)c(OC)c2)[C@@H]2CC=CCC2)c2cccc(OCC(=O)NCc3c(O)ccc4cc5ccc(=O)cc-5oc34)c2)cc1OC`, the Ki (protein: Peptidyl-prolyl cis-trans isomerase FKBP4 FKBP52FK1FK2, PDB entry 4tw8) is 2.61 µM (active). Regarding `COc1ccc(CC[C@@H](OC(=O)[C@@H]2CCCCN2C(=O)[C@H](c2cc(OC)c(OC)c(OC)c2)[C@@H]2C=CCCC2)c2cccc(OCCN3CCOCC3)c2)cc1OC`, the Ki (protein: Peptidyl-prolyl cis-trans isomerase FKBP5 FKBP51FK1, PDB entry 4tw7) was 0.026 µM (active). With `OC[C@H]1CNC[C@@H](O)[C@@H]1O[C@@H]1O[C@H](CO)[C@@H](O)[C@H](O)[C@@H]1O`, the Ki (protein: GH26 beta-mannanase CjMan26C from Cellvibrio japonicus, PDB entry 4cd4) is 0.263 µM (active) and the Ki (protein: GH113 beta-mannanase AaManA from Alicyclobacillus acidocaldarius, PDB entry 4cd6) is 260 µM (active). `OC[C@H]1CNC[C@@H](O)[C@@H]1O`: under “protein: Beta-glucosidase 1, PDB entry 4iic”, the Ki was 14 µM (active). On to `O=C(c1ccc(F)c(F)c1Nc1ccc(I)cc1F)N1CC(O)([C@@H]2CCCCN2)C1`, for which, where the note is “protein: Dual specificity mitogen-activated protein kinase kinase 1, PDB entry 4lmn”, the Ki is 5e-05 µM (active).
